Measurements taken from the OligoGym collection.

biological target: COX10; test: pooled miR-30 sensor sort-seq; sequence = guide strand; conditions: shRNA
Also: reference of the scale not given here.

Row | Sequence | sensor-assay potency score (higher = more potent)
1 | TCTAGTTCTATCAATTCCTTTT | -0.971
2 | TGATTGGATGTTATCTACCTAC | -0.498
3 | TTATCTACCTACAATCCCTTTA | -0.2
4 | TTCGTTTATAATCTTGTTCTAA | 0.241
5 | TCTGCGTCCACGTAGAAGCGGA | -0.792
6 | ATAATCTTGTTCTAAACCCAGC | -0.854
7 | TGATTTTGGATAGTCGAGCCAA | -0.198
8 | TTGTATTCACTGACTGAGCTGA | -0.0577
9 | TAACCGTATTTGGTAACCGAGA | -1.58
10 | TATTGAGTCTTCAATTACTGAG | -0.782
11 | TACACTTGCAGCTTCATCTCTT | 1.01
12 | TTTGAGGAAGCTAAAGTGCTGA | 0.14
13 | TGCAGTGGTACTTACAACCAGA | -1.05
14 | TTTTAGAAGGAACTGCTTCCAA | -0.134
15 | TTGTTTAACTCTCCCACCCCGA | -0.416
16 | TTCAGTGGTGTGTAGCAGCAGG | -0.511
17 | TTTCTGCTTTGGCTTGACCTGA | -0.722
18 | TATTGTTAGAAGGACTATGGTT | -0.28
19 | TTCTTTGTCCTATTCATGTTTG | -0.705
